Measurements published in PubChem BioAssay AID1159580 (chemical genetic matrix, 2015).
Hit rate of the full screen: of about 5,500 compounds, about 2,000 (36%) were called active. About 18% were inconclusive and are not listed. Cut-off read from the data, not from the text of the source: active = normalized growth mostly below about 0.91 (no sharp cut-off); inconclusive = no clear call, values can overlap the other calls; inactive = mostly above about 0.92. The list shows a part of the results.

Experiment: chemical genetic growth profiling, strain panel (AID 1159580);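 note: tested at 20 µM; growth read once vehicle control cultures reached saturation at 30 °C; 1 = growth at the plate median or of vehicle wells; lower values mean less growth of the strain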
Conditions: S. cerevisiae deletion strains, growth OD

Measured: normalized growth

CC1OC(O[C@H]2/C=C/C=C/C=C/C=C/C=C/C=C/C=C/[C@H](C)[C@@H](O)[C@@H](C)[C@H](C)OC(=O)CC(O)CC(O)CCC(O)C(O)CC(O)C[C@]3(O)C[C@H](O)C(C(=O)O)C(C2)O3)C(O)[C@H](N)C1O (some centres not stated)
inactive: locus YJR066W, strain TOR1, active compounds read low 1.01 | locus YJR075W, strain HOC1, active compounds read low 1.03 | locus YKL009W, strain mrt4, active compounds read low 0.963 | locus YKL068W, active compounds read low 0.997 | locus YKL085W, strain MDH1 (second series), active compounds read low 1 | locus YKL085W, strain MDH1, active compounds read low 1 | locus YKL160W, strain elf1, active compounds read low 0.975 | locus YKR001C, strain vps1, active compounds read low 1.04 | locus YKR091W, strain srl3, active compounds read low 1.01 | locus YLR039C, strain RIC1, active compounds read low 1.07 | locus YLR058C, strain SHM2, active compounds read low 0.984 | locus YLR102C, strain apc9, active compounds read low 1.02 | locus YLR258W, strain gsy2, active compounds read low 0.981 | locus YLR262C, strain YPT6 (second series), active compounds read low 0.936 | locus YLR262C, strain YPT6, active compounds read low 1.07 | locus YLR268W, strain sec22, active compounds read low 1.06 | locus YLR320W, strain mms22, active compounds read low 0.917 | locus YLR330W, strain CHS5, active compounds read low 1.02 | locus YLR342W, strain FKS1 (second series), active compounds read low 1.04 | locus YLR371W, strain rom2, active compounds read low 1.03 | locus YLR418C, strain cdc73, active compounds read low 0.973 | locus YML016C, strain PPZ1, active compounds read low 0.986 | locus YML032C, strain rad52, active compounds read low 0.996 | locus YML124C, strain tub3, active compounds read low 1.01 | locus YMR078C, strain ctf18, active compounds read low 1.02 | locus YMR223W, strain ubp8, active compounds read low 0.992 | locus YMR263W, strain SAP30, active compounds read low 1 | locus YMR307W, strain GAS1, active compounds read low 0.768 | locus YNL067W, strain RPL9B, active compounds read low 0.982 | locus YNL153C, strain GIM3, active compounds read low 0.994 | locus YNL183C, strain NPR1, active compounds read low 0.994 | locus YNL209W, strain ssb2, active compounds read low 0.993 | locus YNL233W, strain BNI4, active compounds read low 0.982 | locus YNL250W, strain rad50, active compounds read low 1 | locus YNL271C, strain bni1, active compounds read low 1.01 | locus YNL298W, strain CLA4, active compounds read low 1.01 | locus YNL307C, strain MCK1, active compounds read low 1.03 | locus YNR049C, strain mso1, active compounds read low 0.991 | locus YNR052C, strain pop2, active compounds read low 0.983 | locus YOL012C, strain htz1 0.984 | locus YOL147C, strain pex11, active compounds read low 1.01 | locus YOR061W, strain CKA2, active compounds read low 1.01 | locus YOR069W, strain VPS5, active compounds read low 0.994 | locus YOR070C, strain gyp1, active compounds read low 0.971 | locus YOR083W, strain WHI5, active compounds read low 0.956 | locus YOR106W, strain vam3, active compounds read low 0.983 | locus YOR136W, strain idh2, active compounds read low 1.02 | locus YOR144C, strain elg1, active compounds read low 1.01 | locus YOR184W, strain ser1, active compounds read low 1 | locus YOR265W, strain rbl2, active compounds read low 0.987 | locus YOR270C, strain vph1, active compounds read low 0.792 | locus YOR316C, strain cot1, active compounds read low 1.02 | locus YPL051W, strain arl3, active compounds read low 1 | locus YPL241C, strain CIN2, active compounds read low 1.01 | locus YPR119W, strain clb2, active compounds read low 1.01 | locus YPR141C, strain kar3, active compounds read low 1.01 | locus YPR163C, strain tif3, active compounds read low 1.03 | locus YPR167C, strain met16, active compounds read low 1.03 | strain wtn01, active compounds read low 1.07
active: locus YKR026C, strain gcn3, active compounds read low 0.0616 | locus YLL001W, strain dnm1, active compounds read low 0.0851 | locus YLL026W, active compounds read low 0.0668 | locus YLL041C, strain sdh2, active compounds read low 0.0791 | locus YLR027C, strain aat2, active compounds read low 0.0727 | locus YLR113W, strain HOG1, active compounds read low 0.125 | locus YLR221C, strain rsa3, active compounds read low 0.342 | locus YLR342W, strain FKS1, active compounds read low 0.807 | locus YLR357W, strain rsc2, active compounds read low 0.123 | locus YLR370C, strain arc18, active compounds read low 0.112 | locus YLR384C, strain iki3, active compounds read low 0.754 | locus YML120C, strain ndi1, active compounds read low 0.0569 | locus YMR058W, strain fet3, active compounds read low 0.0612 | locus YMR125W, strain sto1, active compounds read low 0.0674 | locus YMR129W, active compounds read low 0.0583 | locus YMR205C, strain PFK2, active compounds read low 0.105 | locus YMR231W, strain pep5, active compounds read low 0.881 | locus YNL071W, strain lat1, active compounds read low 0.252 | locus YNL248C, strain rpa49, active compounds read low 0.0699 | locus YNL322C, strain KRE1 (second series), active compounds read low 0.092 | locus YOR001W, strain rrp6, active compounds read low 0.0632 | locus YOR080W, strain dia2, active compounds read low 0.389 | locus YOR231W, strain MKK1, active compounds read low 0.109 | locus YOR290C, strain snf2, active compounds read low 0.0611 | locus YPL078C, strain atp4, active compounds read low 0.157 | locus YPL106C, strain sse1, active compounds read low 0.319 | locus YPL240C, strain hsp82, active compounds read low 0.108 | locus YPL256C, strain CLN2, active compounds read low 0.122
